The assay addresses human Lymphocyte-cell Factor Kinase (Lck), LCK (gene 3932) (UniProt P06239). Nature of the assay: NVS_ENZ_hLck: NovaScreen (NVS) Enzymatic Assay for human Lymphocyte-cell Factor Kinase (Lck). As for the experimental part:
NVS_ENZ_hLck is a biochemical, single-readout assay that uses extracted gene-proteins in a cell-free assay. Measurements were taken 1 hour after chemical dosing in a 384-well plate.NVS_ENZ_hLck is one of one assay component(s) measured or calculated from the NVS_ENZ_hLck assay. It is designed to make measurements of enzyme activity, a form of enzyme reporter, as detected with fluorescence intensity signals by Fluorescence and electrophoretic mobility shift technology.Data from the assay component NVS_ENZ_hLck was analyzed into 1 assay endpoint. This assay endpoint, NVS_ENZ_hLck, was analyzed in the positive analysis fitting direction relative to DMSO as the negative control and baseline of activity. Using a type of enzyme reporter, loss-of-signal activity can be used to understand changes in the enzymatic activity as they relate to the gene LCK. Furthermore, this assay endpoint can be referred to as a primary readout, because this assay has produced […] where this one serves a enzymatic activity function. To generalize the intended target to other relatable targets, this assay endpoint is annotated to the kinase intended target family, where the subfamily is non-receptor tyrosine kinase.
Binding assays used specific radioligands (tritiated, iodinated) with non-radioactive competitive displacement ligands in agonist or antagonist protocols (as indicated) and various reference compounds and inhibitors to titrate specific binding to receptors and transporters. Most enzyme assays (CYPs, kinases, phosphatases, proteases, HDACs) used recombinant protein and specific substrates (fluorescence mostly, some colorimetric and radioactive) and inhibitors, followed by a biochemical separation of substrate and product. All assays for the biochemical HTS were initially run in duplicate at a single concentration (10 uM for CYP450 assays and 25 uM for all others). Assay-chemical combinations meeting a pre-defined threshold (e.g., 30% inhibition and other criteria defined below) were then run in singleton concentration-response format with maximum concentration of 20 uM for CYPs and 50 uM for all others. Each assay was run with positive and negative controls, and concurrent controls on every plate. The follow-up (secondary) screen tested active chemical-pairs in concentration series, as well as a few additional assays not tested in the primary screen, some selected negative inactives, and several cases re-run in the concentration series for confirmatory purposes.

Records with an inconclusive call do not appear. Calls of active or inactive are those of the source. How the source made its calls: active means hit-call score of the fitted dose curve at least 0.9, where 1 is the maximum; inconclusive means response in the unintended direction; inactive means score below 0.9.

Here are results for four compounds from PubChem BioAssay AID2283170 (EPA ToxCast).

human Lymphocyte-cell Factor Kinase (Lck), LCK (gene 3932), sequence (P06239 whole entry, looked up): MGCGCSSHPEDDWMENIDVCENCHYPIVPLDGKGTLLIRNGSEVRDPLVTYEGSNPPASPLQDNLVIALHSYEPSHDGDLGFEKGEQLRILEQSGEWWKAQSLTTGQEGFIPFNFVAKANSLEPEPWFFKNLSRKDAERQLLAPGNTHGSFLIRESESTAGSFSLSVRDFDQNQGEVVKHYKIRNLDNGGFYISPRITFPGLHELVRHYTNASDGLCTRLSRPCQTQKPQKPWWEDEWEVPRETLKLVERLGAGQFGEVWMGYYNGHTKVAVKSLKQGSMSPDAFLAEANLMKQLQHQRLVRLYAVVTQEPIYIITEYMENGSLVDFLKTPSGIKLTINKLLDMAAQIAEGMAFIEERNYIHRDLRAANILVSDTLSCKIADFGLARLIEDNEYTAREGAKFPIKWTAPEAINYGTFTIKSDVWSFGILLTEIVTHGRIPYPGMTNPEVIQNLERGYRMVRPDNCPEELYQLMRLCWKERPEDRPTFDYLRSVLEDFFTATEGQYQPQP

With `c1ccc(Nc2ccccc2)cc1`, the concentration at half-maximal activity (AC50) is 10.6 µM (active).

For `O=C(Nc1ccc([N+](=O)[O-])cc1Cl)c1cc(Cl)ccc1O`, the compound was called inactive.

Turning to `c1ccc2[nH]c(-c3cscn3)nc2c1`, the call was inactive.

Regarding `S=C([S-])NCCNC(=S)[S-].[Mn+2]`, the compound was called inactive.
